The nature of test [1]: A CellTox Green Cytotoxicity Assay to monitor cytotoxicity in HEK293 cells - 40 hour (AID 1224871). Note: nearly all actives have a fitted effect of over 45% in size. Note: potency is the fitted concentration of half-maximal effect. Put shortly:
(§1)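 Read-out: fluorescence of a cell-impermeant cyanine dye staining DNA of dead cells, proportional to cytotoxicity. HEK293, 600 cells/well with reagent, compound (23 nL DMSO) added after 5 h; reads at 0, 8, 16, 24, 32, 40 h.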

Test [2] can be described thus: qHTS RealTime-Glo MT Cell Viability Assay in HepG2 cells - 8 hour (AID 1224873). Note: nearly all actives have a fitted effect of over 55% in size. Summed up: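 Real-time viability: cells seeded at 600 per well together with NanoLuc and cell-permeant prosubstrate, compounds added after 5 h incubation. Luminescence tracked at 0, 8, 16, 24, 32 and 40 h of exposure.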
A general note: In qHTS, concentration-response curves come from the screen itself.

A short description of test [3]: qHTS RealTime-Glo MT Cell Viability Assay in HEK293 cells - 40 hour (AID 1224874). Note: nearly all actives have a fitted effect of over 50% in size. Note: potency is the fitted concentration of half-maximal effect. Conditions: RealTime-Glo luminescence; max response: stronger effect = lower value. Put shortly:
(§2)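 Luminescence readout at each listed time point; HEK293, 600 cells/well, RealTime-Glo MT reagent added with cells; compounds pinned (23 nL in DMSO) after 5 h at 37 C; continuous culture at 37 C.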

A short description of test [4]: A CellTox Green Cytotoxicity Assay to monitor cytotoxicity in HEK293 cells - 24 hour (AID 1224875). Note: series mostly up to about 77 µM; nearly all actives have a fitted effect of over 45% in size. Summed up: as §1
The nature of test [5]: A CellTox Green Cytotoxicity Assay to monitor cytotoxicity in HepG2 cells - 16 hour (AID 1224876). Note: nearly all actives have a fitted effect of over 45% in size. Summed up: (§3)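 HepG2, 600 cells/well premixed w/ CellTox Green; 5 h settle, 37 C/5% CO2; pintool cpd add (DMSO); 37 C, 40 h; fluorescence read at 0, 8, 16, 24, 32, 40 h.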
Test [6] is described as follows: qHTS RealTime-Glo MT Cell Viability Assay in HepG2 cells - 32 hour (AID 1224877). Note: nearly all actives have a fitted effect of over 55% in size. Summed up: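 HepG2 cells (600/well) were dispensed with RealTime-Glo reagents, incubated 5 h at 37 °C, then treated with compounds in DMSO for up to 40 h. Nonlytic NanoLuc luminescence reflecting viable cells was read at each stated time point.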
The nature of test [7]: A CellTox Green Cytotoxicity Assay to monitor cytotoxicity in HepG2 cells - 24 hour (AID 1224878). Note: nearly all actives have a fitted effect of over 45% in size. Summed up:
as §3

Test [8] can be described thus: A CellTox Green Cytotoxicity Assay to monitor cytotoxicity in HepG2 cells - 40 hour (AID 1224879). Note: nearly all actives have a fitted effect of over 40% in size. Put shortly:
as §3

Test [9] in a line: qHTS RealTime-Glo MT Cell Viability Assay in HEK293 cells - 0 hour (AID 1224880). Summed up: as §2

The structures appear in SMILES notation. Results filed as inconclusive are left out. A number with no mark means an inactive call. The source made the active and inactive calls. Calls come from the whole dose curve; as a rule, active = well fitted curve in the direction sought with a large enough effect in the repeat runs; inconclusive = weak or mixed curves; inactive = no such curve, though single readings can be large; an effect the other way counts as inactive or inconclusive.
% is set by controls: 0 for no effect and ±100 for the full control effect.

In the case of `CC(C)=CCC1=C(O)c2ccccc2C(=O)C1=O`, the Potency result in test [1], in [2], in test [4], in test [5], in test [6] and in test [7] was “inactive” in each case. For the same compound, the Potency result in test [8] and in test [9] was “inactive” in each case. The Potency in test [3] was 24.4 µM (active).
With `O=C(O)CCN(C1(C(=O)NO)CCCC1)S(=O)(=O)c1ccc(Oc2ccc(F)cc2)cc1`, the Potency result in test [1], in [2], in test [4], in test [5], in test [6] and in test [7] was “inactive” each time. The Potency result in test [8] and in test [9] was “inactive” throughout. The max response in test [3] was 9.57%.
Regarding `CCCCC(CC)COC(=O)CCCCC(=O)OCc1ccccc1` (stereo unspecified), the Potency result in test [1], in test [2], in [4], in test [5], in test [6] and in [7] was “inactive” throughout. The Potency result in [8] and in test [9] was “inactive” throughout. In addition, in test [3], the max response is -2.79%.
On to `CC(N=C(NC#N)Nc1ccncc1)C(C)(C)C` (stereo unspecified), for which the Potency entry in test [1], in [2], in test [4], in [5], in test [6] and in test [7] was “inactive” throughout. Also, the Potency result in [8] and in test [9] was “inactive” throughout. The max response in [3] was -0.652%.
For `CCc1oc2ccccc2c1C(=O)c1cc(I)c(O)c(I)c1`, the Potency result in [1], in [2], in test [4], in test [5], in [6] and in [7] was “inactive” in each case. Further, the Potency entry in test [8] and in test [9] was “inactive” throughout. In addition, the max response in test [3] was -23.8%.
In the case of `O=C(O)c1cc(-c2ccc(F)cc2F)ccc1O`, the Potency result in test [1], in [2], in test [4], in test [5], in test [6] and in [7] was “inactive” throughout. The Potency result in test [8] and in [9] was “inactive” each time. In test [3], the max response was -1.84%.
In the case of `Cc1cc(-c2ccc(N=Nc3cc(S(=O)(=O)O)c4ccccc4c3N)c(C)c2)ccc1N=Nc1cc(S(=O)(=O)O)c2ccccc2c1N`, the Potency in test [1] was 49.2 µM (active); in test [3] it was 2.2 µM (active). The Potency result in test [2], in [5], in test [6], in test [7], in test [8] and in test [9] was “inactive” each time.
`Nc1ccc(C(=O)O)c(O)c1`: the Potency entry in test [1], in [2], in test [4], in test [5], in test [6] and in test [9] was “inactive” throughout. Also, in test [3], the max response is -4.05%.
As to `O=C1CCc2cc(OCCCCc3nnnn3C3CCCCC3)ccc2N1`, the Potency entry in test [1], in [2], in [4], in test [5], in test [6] and in test [7] was “inactive” in each case. The Potency result in test [8] and in [9] was “inactive” in each case.
`CC[C@H](C)COC(=O)/C=C/c1ccc(N=Cc2ccc(OC)cc2)cc1`: the Potency in [1] is 48.9 µM (active); in test [3], 21.8 µM (active). In addition, the Potency result in test [2], in test [5] and in test [6] was “inactive” in each case.
Consider `C[C@H]1NCc2cc(-c3ccc4c(=O)c(C(=O)O)cn(C5CC5)c4c3OC(F)F)ccc21`, for which the values for the cytotoxicity increase in test [1], in test [5] and in [8] were -4.15% [at 15.8 µM], 1.43% [at 15.8 µM] and 1.86% [at 15.8 µM], respectively. In [2], the viability change, negative = cytotoxic is -17% [at 15.8 µM]. The max response in test [3] was -6.6%. In addition, the activity change in test [4] is -2.55% [at 15.8 µM, stronger effect = higher value]. In test [6], the activity change, negative = cytotoxic was -0.83% [at 15.8 µM]. In addition, the cytotoxicity in test [7] was 1.74% [at 15.8 µM]. Besides, in test [9], the activity change, negative = cytotoxicity was -10.2% [at 15.8 µM].
On to `Cc1ccc(O)c(N)c1`, for which the Potency result in test [1], in test [2], in test [4], in test [5] and in test [6] was “inactive” throughout.
Take `CCc1cccc(CC)c1NC(=O)CN(CC(=O)O)CC(=O)O`: the Potency entry in test [1], in test [2], in test [4], in [5], in test [6] and in test [7] was “inactive” in each case. In addition, the Potency entry in test [8] and in test [9] was “inactive” in each case. For the same compound, the max response in test [3] is 1.69%.
`CCC(CC)C(C)CCOC(C)=O` (stereo unspecified): the Potency result in [1], in [2], in test [4], in test [5], in test [6] and in [7] was “inactive” each time. The Potency result in test [8] and in test [9] was “inactive” each time. Besides, in test [3], the max response is 20.3%.
Consider `CCCCCCOC(=O)C(C)CC` (stereo unspecified), for which the Potency entry in test [1], in test [2], in test [4], in test [5], in test [6] and in [7] was “inactive” in each case. The Potency result in test [8] and in test [9] was “inactive” throughout. Also, the max response in [3] was -1.46%.
For `Cc1cccc(C)c1NC(=O)c1ccc(N)cc1`, the Potency result in test [1], in [2], in test [4], in [5], in [6] and in test [7] was “inactive” throughout. The Potency entry in test [8] and in test [9] was “inactive” in each case. In addition, the max response in test [3] was -2.12%.
As for `COc1cc(/C=C/c2ccccc2)oc(=O)c1`, the Potency result in test [1], in [2], in [4], in test [5], in test [6] and in test [7] was “inactive” each time. The Potency entry in test [8] and in test [9] was “inactive” each time.
`Cc1cccc(C(=O)O)c1O`: the Potency result in test [1], in test [2], in [4], in test [5], in test [6] and in test [7] was “inactive” in each case. Further, the Potency result in test [8] and in [9] was “inactive” in each case. Further, the max response in test [3] was 6.77%.
Take `C=CC(=O)OCCOC(=O)C=C`: the Potency in test [1] is 43.6 µM (active); in [3], 49 µM (active). Moreover, the Potency entry in test [2], in test [4], in test [5], in [6], in test [7] and in test [8] was “inactive” throughout. Besides, the Potency entry in [9] was “inactive”.
For the compound `COCCOc1cc2cc(C(=O)NC3CCN(C(C)C)CC3)n(CC(=O)Nc3ccc(Cl)cn3)c2cn1`, the Potency entry in test [1], in [2], in test [4], in test [5], in test [6] and in test [7] was “inactive” in each case. For the same compound, the Potency entry in test [8] and in [9] was “inactive” each time. The max response in test [3] was -25.3%.
As for `O=[N+]([O-])c1cccc(C(F)(F)F)c1`, the Potency entry in test [1], in test [2], in test [4], in [5], in test [6] and in [7] was “inactive” throughout. The Potency entry in [8] and in test [9] was “inactive” in each case. Moreover, the max response in test [3] was 7.87%.

The values above are taken from PubChem BioAssay (Tox21).
